In PubChem BioAssay (Tox21):
Inconclusive results are not listed. Calls of active or inactive are those of the source. Unless noted, calls come from the whole dose curve; as a rule, active = well fitted curve in the direction sought with a large enough effect in the repeat runs; inconclusive = weak or mixed curves; inactive = no such curve, though single readings can be large; an effect the other way counts as inactive or inconclusive.

Key:
[1] = qHTS assay to identify small molecule agonists of the hypoxia (HIF-1) signaling pathway - cell viability counter screen (AID 1224844; calls by dose curve; note: nearly all actives have a fitted effect of over 50% in size)
Summary of the method: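 Luminescent ATP content (CellTiter-Glo, 30 min, room temperature) served as the viability measure in HRE-bla ME-180 cells exposed to compounds for 17 hrs in low-serum medium (0.5% dialyzed FBS).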

[2] = qHTS assay to identify small molecule agonists of H2AX (AID 1224845; active = well fitted activation curve with a large enough effect in the signal ratio in the repeat runs, not every such curve was filed as active; the % refers to the signal ratio)
Summary of the method: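 Phospho-H2AX Ser139 measured by HTRF (ex 320 nm; em 665 and 620 nm) after 24 hr antibody incubation. Compounds, 15 concentrations, 0.76% DMSO, were applied to CHO-K1 cells for 3hr at 37C before lysis.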

[3] = qHTS assay to identify small molecule agonists of H2AX - cell viability counter screen (AID 1224847; calls by dose curve; note: nearly all actives have a fitted effect of over 30% in size; note: potency is the fitted concentration of half-maximal effect)
Summary of the method: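 Wild-type CHO-K1 cells (10% FBS medium) were plated overnight at 37C, exposed to compounds at 15 concentrations for 3 hr at 37C (0.76% DMSO final), and viability was read as CellTiter-Glo luminescence after 30 min at room temperature.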

[4] = qHTS assay to identify small molecule antagonists of the estrogen related receptor (ERR) signaling pathway from Tox21 library (AID 1224848); note: nearly all actives have a fitted effect of over 50% in size; note: potency is the fitted concentration of half-maximal effect
Summary of the method: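 Antagonist-mode screen of the Tox21 10K library in an NTP-provided ERR reporter cell line; 18 h compound exposure at 37 C, luminescence measured with ONE-Glo.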

[5] = qHTS assay to identify small molecule agonists of the estrogen related receptor (ERR) signaling pathway from Tox21 library (AID 1224849; calls by dose curve; note: nearly all actives have a fitted effect of over 15% in size); conditions: ERR reporter cell line, ONE-Glo luciferase, 18 h; at 92.4 µM (top of the series) unless noted
Summary of the method: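 We plated ERR reporter cells, waited 6 h, added compounds in DMSO by pin tool and incubated them 18 h at 37 C. ONE-Glo was then added and luminescence read after 30 min.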

[6] = qHTS RealTime-Glo MT Cell Viability Assay in HepG2 cells - 24 hour (AID 1224867); note: nearly all actives have a fitted effect of over 50% in size
Summary of the method: (§1)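 Viability was tracked continuously by NanoLuc luminescence from prosubstrate reduced by living HepG2 cells, at successive time points over 40 h of compound exposure. Cells with reagent were preincubated 5 h at 37 °C before compound addition.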

[7] = qHTS RealTime-Glo MT Cell Viability Assay in HEK293 cells - 32 hour (AID 1224868); note: nearly all actives have a fitted effect of over 50% in size; note: potency is the fitted concentration of half-maximal effect
Summary of the method: (§2)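 Viability tracked continuously by luminescence as live cells reduce a prosubstrate for NanoLuc; HEK293 cells preincubated 5 h, compound-treated at 37 C, and read at 0, 8, 16, 24, 32 and 40 h.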

[8] = A CellTox Green Cytotoxicity Assay to monitor cytotoxicity in HEK293 cells - 0 hour (AID 1224869); note: nearly all actives have a fitted effect of over 50% in size
Summary of the method: (§3)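 Each value comes from one timepoint of a single continuous run in which HEK293 cells with CellTox Green were exposed to compound for up to 40 h at 37 C, dye fluorescence rising with cell death.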

[9] = qHTS RealTime-Glo MT Cell Viability Assay in HepG2 cells - 40 hour (AID 1224870); note: nearly all actives have a fitted effect of over 50% in size
Summary of the method: (§4)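 Real-time viability: cells seeded at 600 per well together with NanoLuc and cell-permeant prosubstrate, compounds added after 5 h incubation. Luminescence tracked at 0, 8, 16, 24, 32 and 40 h of exposure.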

[10] = A CellTox Green Cytotoxicity Assay to monitor cytotoxicity in HEK293 cells - 40 hour (AID 1224871); note: nearly all actives have a fitted effect of over 45% in size; note: potency is the fitted concentration of half-maximal effect
Summary of the method: as §3

[11] = qHTS RealTime-Glo MT Cell Viability Assay in HEK293 cells - 16 hour (AID 1224872); note: nearly all actives have a fitted effect of over 50% in size; note: potency is the fitted concentration of half-maximal effect
Summary of the method: as §2

[12] = qHTS RealTime-Glo MT Cell Viability Assay in HepG2 cells - 8 hour (AID 1224873); note: nearly all actives have a fitted effect of over 55% in size
Summary of the method: as §4

[13] = qHTS RealTime-Glo MT Cell Viability Assay in HEK293 cells - 40 hour (AID 1224874); conditions: RealTime-Glo luminescence; max response: hits give low values; note: nearly all actives have a fitted effect of over 50% in size; note: potency is the fitted concentration of half-maximal effect
Summary of the method: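 qHTS format; HEK293 cells with NanoLuc/prosubstrate reagent, 37 C/5% CO2 for 5 h pre-dosing; compounds 23 nL in DMSO; luminescence at each time point reflects viable cells.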

[14] = A CellTox Green Cytotoxicity Assay to monitor cytotoxicity in HEK293 cells - 24 hour (AID 1224875); note: nearly all actives have a fitted effect of over 45% in size; note: potency is the fitted concentration of half-maximal effect
Summary of the method: as §3

[15] = qHTS RealTime-Glo MT Cell Viability Assay in HepG2 cells - 32 hour (AID 1224877); note: nearly all actives have a fitted effect of over 55% in size
Summary of the method: as §1

[16] = qHTS assay to identify small molecule agonists of the hypoxia (HIF-1) signaling pathway (AID 1224846; active = well fitted activation curve with a large enough effect in the signal ratio in the repeat runs, not every such curve was filed as active; the % refers to the signal ratio)
Summary of the method: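 Measured by blue/green FRET after loading CCF4-AM: beta-lactamase expressed from a hypoxia response element in ME-180 cells. Test agents were delivered in DMSO and left 17 hrs; cells had been plated 5 hrs earlier in low-serum (0.5% dialyzed FBS) medium.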

[17] = A CellTox Green Cytotoxicity Assay to monitor cytotoxicity in HepG2 cells - 16 hour (AID 1224876); note: nearly all actives have a fitted effect of over 45% in size; note: potency is the fitted concentration of half-maximal effect
Summary of the method: (§5)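 Continuous culture of HepG2 cells with a membrane-impermeant DNA dye; rising fluorescence marks dead cells. Compound exposure lasted up to 40 h at 37 C, with reads every 8 h from 0 h.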

[18] = A CellTox Green Cytotoxicity Assay to monitor cytotoxicity in HepG2 cells - 24 hour (AID 1224878); note: nearly all actives have a fitted effect of over 45% in size; note: potency is the fitted concentration of half-maximal effect
Summary of the method: as §5

[19] = A CellTox Green Cytotoxicity Assay to monitor cytotoxicity in HepG2 cells - 40 hour (AID 1224879); note: nearly all actives have a fitted effect of over 40% in size; note: potency is the fitted concentration of half-maximal effect
Summary of the method: as §5

[20] = biological target: Thyrotropin receptor (Homo sapiens) (UniProt P16473); assay: qHTS assay to identify small molecule agonists of the thyroid stimulating hormone receptor (TSHR) signaling pathway (AID 1224843; calls by dose curve; note: nearly all actives have a fitted effect of over 45% in size)
Thyrotropin receptor (Homo sapiens), sequence (P16473 whole entry, looked up): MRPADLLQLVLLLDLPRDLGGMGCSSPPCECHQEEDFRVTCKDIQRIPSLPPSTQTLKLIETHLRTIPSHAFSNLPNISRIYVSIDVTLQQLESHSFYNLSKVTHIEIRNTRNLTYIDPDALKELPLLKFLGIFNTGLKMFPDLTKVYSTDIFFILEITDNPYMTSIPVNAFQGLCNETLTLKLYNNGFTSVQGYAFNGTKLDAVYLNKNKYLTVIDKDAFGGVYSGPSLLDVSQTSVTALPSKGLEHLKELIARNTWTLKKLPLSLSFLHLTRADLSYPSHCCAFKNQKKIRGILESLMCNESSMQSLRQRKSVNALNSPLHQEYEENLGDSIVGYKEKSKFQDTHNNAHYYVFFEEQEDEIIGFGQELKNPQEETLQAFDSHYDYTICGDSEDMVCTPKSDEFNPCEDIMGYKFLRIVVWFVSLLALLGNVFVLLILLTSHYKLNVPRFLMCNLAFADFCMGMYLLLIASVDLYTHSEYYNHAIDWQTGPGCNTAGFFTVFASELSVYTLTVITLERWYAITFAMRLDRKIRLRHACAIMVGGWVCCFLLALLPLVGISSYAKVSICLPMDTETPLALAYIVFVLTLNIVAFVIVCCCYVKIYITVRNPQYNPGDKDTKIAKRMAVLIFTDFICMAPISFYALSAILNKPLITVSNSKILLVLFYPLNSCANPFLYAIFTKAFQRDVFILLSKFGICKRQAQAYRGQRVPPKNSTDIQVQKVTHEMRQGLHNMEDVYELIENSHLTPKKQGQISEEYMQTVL
Summary of the method: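 Screening of the Tox21 10K collection used HEK293 cells engineered with TSHR at 800 cells per well. After a 30-min room-temperature compound exposure, HTRF cAMP reagents were added and fluorescence recorded 1 h later.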
% is set by controls: 0 for no effect and ±100 for the full control effect.

COc1ncnc(NS(=O)(=O)c2ccc(N)cc2)c1OC
inactive: Potency [1] | Potency [2] | Potency [3] | Potency [4] | activity change, positive = activation [5] 1.61% [at 42.5 µM] | Potency [6] | Potency [7] | Potency [8] | Potency [9] | Potency [10] | Potency [11] | Potency [12] | max response [13] -0.242% | Potency [14] | Potency [15]

Nc1ccc(N=Nc2ccccc2)c(N)c1
inactive: Potency [1] | outcome [16] | Potency [8] | Potency [9] | Potency [10] | Potency [14] | Potency [17] | Potency [15] | Potency [18] | Potency [19]
active: Potency [3] 98.6 µM | Potency [7] 42.7 µM | Potency [11] 42.7 µM | Potency [13] 38.1 µM

O=C(O)CCc1nc(-c2ccccc2)c(-c2ccccc2)o1
inactive: Potency [20] | Potency [3] | Potency [4] | activity change, positive = activation [5] -3.38% [at 42.5 µM] | Potency [7] | Potency [8] | Potency [9] | Potency [10] | Potency [11] | Potency [12] | max response [13] 0.935% | Potency [14] | Potency [15] | Potency [18] | Potency [19]

COC(=O)[C@H]1[C@H]2C[C@@H]3c4[nH]c5cc(OC)ccc5c4CCN3C[C@H]2C[C@@H](OC(=O)/C=C/c2ccc(O)c(OC)c2)[C@@H]1OC
inactive: Potency [1] | Potency [2] | outcome [16] | Potency [3] | activity change, positive = activation [5] -35.3% [at 42.5 µM] | Potency [6] | Potency [9] | Potency [15]
active: Potency [4] 10.6 µM | Potency [14] 16.9 µM | Potency [17] 23.9 µM | Potency [18] 26.8 µM | Potency [19] 23.9 µM

O=C1c2ccccc2C(=O)N1CCc1noc(-c2ccc(CN3CCCCCC3)s2)n1
inactive: Potency [1] | outcome [16] | Potency [6] | Potency [9] | Potency [14] | Potency [15]
active: Potency [3] 92.3 µM | Potency [7] 35.7 µM | Potency [10] 40 µM | Potency [11] 22.5 µM | Potency [13] 20.1 µM | Potency [17] 20.1 µM | Potency [18] 31.8 µM | Potency [19] 35.7 µM

FC(F)(F)c1ccccc1Cl
inactive: Potency [1] | Potency [2] | outcome [16] | Potency [3] | Potency [4] | activity change, positive = activation [5] -2.05% | Potency [6] | Potency [7] | Potency [9] | Potency [10] | Potency [11] | Potency [12] | Potency [14] | Potency [15] | Potency [18] | Potency [19]

COc1ccccc1NC(=O)c1cc2ccccc2cc1O
active: Potency [3] 89.8 µM | Potency [4] 19.3 µM | Potency [7] 34.7 µM | Potency [11] 24.5 µM | Potency [13] 34.7 µM
inactive: Potency [20] | activity change, positive = activation [5] -49.7% | Potency [8] | Potency [14] | Potency [18]

C[C@H]1c2cccc(O)c2C(O)=C2C(=O)[C@]3(O)C(O)=C(C(N)=O)C(=O)[C@@H](N(C)C)[C@@H]3[C@@H](O)[C@@H]21
inactive: Potency [1] | Potency [2] | outcome [16] | Potency [3] | activity change, positive = activation [5] -33.4% [at 42.5 µM] | Potency [6] | Potency [7] | Potency [8] | Potency [9] | Potency [10] | Potency [11] | Potency [12] | max response [13] 0.751% | Potency [14] | Potency [15] | Potency [18] | Potency [19]
active: Potency [4] 18.8 µM

CC/C=C1/OC(=O)c2ccccc21
inactive: Potency [1] | Potency [2] | outcome [16] | Potency [3] | Potency [4] | activity change, positive = activation [5] -1.59% | Potency [6] | Potency [7] | Potency [8] | Potency [9] | Potency [11] | Potency [12] | max response [13] -7.38% | Potency [14] | Potency [17] | Potency [15] | Potency [18] | Potency [19]

O=C1NCCN1CCO
inactive: Potency [1] | outcome [16] | Potency [3] | Potency [6] | Potency [7] | Potency [9] | Potency [10] | Potency [11] | Potency [12] | max response [13] 15.9% | Potency [14] | Potency [17] | Potency [15] | Potency [18] | Potency [19]

CCCCCC[C@@H](O)C/C=C\CCCCCCCC(=O)OCC(O)CO (some centres undefined)
inactive: Potency [1] | Potency [2] | outcome [16] | Potency [3] | Potency [4] | activity change, positive = activation [5] -2.03% | Potency [6] | Potency [7] | Potency [8] | Potency [9] | Potency [10] | Potency [11] | Potency [12] | max response [13] 10.7% | Potency [14] | Potency [17] | Potency [15] | Potency [18] | Potency [19]

CN(C(=O)CN(CCO)CC(=O)N(C)C(C)(C)Cc1ccccc1)C(C)(C)Cc1ccccc1
active: Potency [7] 19 µM | Potency [13] 19 µM | Potency [17] 23.9 µM | Potency [18] 23.9 µM | Potency [19] 23.9 µM
inactive: Potency [1] | Potency [2] | activity change, positive = activation [5] -27.5% [at 42.5 µM]

COC(=O)CS
inactive: Potency [20] | outcome [16] | Potency [3] | Potency [6] | Potency [7] | Potency [8] | Potency [9] | Potency [11] | Potency [12] | max response [13] 0.933% | Potency [14] | Potency [17] | Potency [18] | Potency [19]
